A word on the AC50: it is the concentration at which the activity in the assay is half-maximal.

Inconclusive results are not listed. The source made the active and inactive calls. The calls were made as follows: active = hit-call score of the fitted dose curve at least 0.9, where 1 is the maximum; inconclusive = response in the unintended direction; inactive = score below 0.9.

Read-out in the assay: Cytochrome P450 2B6 (Homo sapiens) (UniProt P20813)
The experiment in a line: CLD_CYP2B6_48hr: CellzDirect (CLD) Gene Expression Assay for xenobiotic metabolism (CYP2B6) at 48 hours (AID 2283699).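 Also: actives raise transcript level above DMSO so potency reflects induction.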 On the procedure: CLD_48hr is a cell-based, multiplexed-readout assay that uses hepatocyte, a human liver primary cell, with measurements taken at 48 hours after chemical dosing in a 96-well plate.CLD_CYP2B6_48hr is one of 16 assay component(s) measured or calculated from the CLD_48hr assay. It is designed to make measurements of mRNA induction, a form of inducible reporter, as detected with chemiluminescence signals by Quantitative Nuclease Protection Assay (qNPA) technology.Data from the assay component CLD_CYP2B6_48hr was analyzed at the endpoint, CLD_CYP2B6_48hr, in the positive analysis fitting direction relative to DMSO as the negative control and baseline of activity. Using a type of inducible reporter, gain-of-signal activity can be used to understand changes in the reporter gene as they relate to the gene CYP2B6. Furthermore, this assay endpoint can be referred to as a primary readout. To generalize the intended target to other relatable targets, this assay endpoint is annotated to the cyp intended target family, where subfamily is xenobiotic metabolism.
Human hepatocyte cultures were treated daily for two consecutive days with fresh dosing solutions containing appropriate concentrations of the 320 ToxCast chemicals (chemical identities were blinded to CellzDirect and other ToxCast collaborators), vehicle control (0.2% DMSO), and positive control inducers as summarized in Table 1. Due to the large number of treatment groups and chemicals examined, the ToxCast chemicals were divided into two groups (spanning two independent cultures of hepatocytes from separate donor preparations (Hu778: ToxCast plates 1 and 2; Hu776: ToxCast plates 3 and 4). Each preparation of human hepatocyte cultures was treated with respective vehicle control, medium only control, set of six positive controls/reference chemicals for the five hepatic receptor pathways, and a subset of eight of the ToxCast chemicals (indoxacarb, pyrithiobac-sodium, norflurazon, cyhalofop-butyl, methomyl, thiram, acetochlor, and propiconazole). These replicate data, coupled with internal replicates designed within the blinded ToxCast chemical library, provided additional data to evaluate interindividual differences between hepatocyte preparations and their potential impact on chemical profiles.Cell morphology and integrity were evaluated using phase-contrast microscopy as an indicator of hepatocyte cell health (Tyson & Green, 1987). Cultures for each treatment group (i.e., media, vehicle [0.2% DMSO], positive control inducers [multiple concentrations], and the ToxCast chemicals [multiple concentrations]) were observed and cell morphology was assessed relative to vehicle control cultures at each harvest time point (0, 6, 24, or 48 h). […] Images were evaluated at the conclusion of the study to assess changes in cell integrity and account for the effects of chemical exposure on uncharacteristic changes in concentration-dependent gene expression profiles. The results from these determinations of apparent cytotoxicity were annotated (yes/no) alongside the corresponding qNPA data for reference.At the conclusion of each treatment period, hepatocyte cultures (96-well) were washed with 1 volume of HBSS, lysed by addition of 25 ul ArrayPlate lysis buffer (HTG, Tucson, AZ), and 70 ul/well of Denaturation Oil, denatured by incubation at 95C for 10 min, and frozen at approximately -70C until analysis by nuclease protection assay (qNPA) (Roberts et al., 2007). For qNPA analysis, cell lysates were thawed at 50C for approximately 30 min, qNPA probes were added, and samples were incubated at 95C for 10 min to begin the detection process by denaturing the target RNA, dissociating the duplexes and secondary structure hybridization. At the conclusion of the hybridization period, S1 nuclease reagent was added to each sample to digest all nonprotected nucleotides at 50C for 60-90 min. […]
Regarding `CCC(=NOC/C=C/Cl)C1=C(O)CC(C2CCOCC2)CC1=O` (stereo not given), the result was inactive.

`CCC(=O)Nc1ccc(Cl)c(Cl)c1`: the AC50 is 0.92 µM (active).

For the compound `CCCSP(=O)(OCC)Oc1ccc(Br)cc1Cl` (stereo not given), the AC50 was 3.63 µM (active).

Take `CCOC(=O)CC(SP(=O)(OC)OC)C(=O)OCC` (stereo not given): the AC50 was 20 µM (active).

For `CCCSP(=O)(OCC)SCCC`, the concentration at half-maximal activity (AC50) is 3.82 µM (active).

`CCOC(=O)COc1cc(-c2nn(C)c(OC(F)F)c2Cl)c(F)cc1Cl`: the AC50 was 13.5 µM (active).

Regarding `C=C(C)[C@H]1Cc2c(ccc3c2O[C@@H]2COc4cc(OC)c(OC)cc4[C@@H]2C3=O)O1`, the result was inactive.

For `CCNc1nc(Cl)nc(NC(C)(C)C#N)n1`, the AC50 is 3.45 µM (active).

Regarding `CCCOCC(=Nc1ccc(Cl)cc1C(F)(F)F)n1ccnc1`, the compound was called inactive.

For `CCCCOC(=O)[C@@H](C)Oc1ccc(Oc2ccc(C#N)cc2F)cc1`, the outcome was inactive.

As for `CC(C1CC1)C(O)(Cn1cncn1)c1ccc(Cl)cc1` (stereo not given), the AC50 is 2.42 µM (active).

`C[Si](Cn1cncn1)(c1ccc(F)cc1)c1ccc(F)cc1`: the AC50 is 0.051 µM (active).

As for `CON=C(C(=O)OC)c1ccccc1CON=C(C)c1cccc(C(F)(F)F)c1`, the call was inactive.

Consider `O=C(O)c1cc(Oc2ccc(C(F)(F)F)cc2Cl)ccc1[N+](=O)[O-]`, for which the call was inactive.

With `CCC(CC)Nc1c([N+](=O)[O-])cc(C)c(C)c1[N+](=O)[O-]`, the AC50 is 6.23 µM (active).

On to `C#CC(C)(C)NC(=O)c1cc(Cl)cc(Cl)c1`, for which the half-maximal activity concentration (AC50) is 3.69 µM (active).

As to `CCOP(=S)(OCC)OC(Cl)C(Cl)(Cl)Cl` (stereo not given), the AC50 is 0.0135 µM (active).

Turning to `CCCCN(CC)c1c([N+](=O)[O-])cc(C(F)(F)F)cc1[N+](=O)[O-]`, the half-maximal activity concentration (AC50) is 4.17 µM (active).

Turning to `CCOP(=S)(OCC)Oc1ccc([N+](=O)[O-])cc1`, the AC50 was 1.13 µM (active).

For `CCOP(=S)(OCC)Oc1cc(C)nc(C(C)C)n1`, the AC50 is 1.89 µM (active).

Take `CSc1nc(NC(C)C)nc(NC(C)C)n1`: the half-maximal activity concentration (AC50) was 3.24 µM (active).

For `CCOP(=S)(OCC)SCCSCC`, the AC50 is 1.68 µM (active).

On to `CNc1cnn(-c2cccc(C(F)(F)F)c2)c(=O)c1Cl`, for which the AC50 is 3.19 µM (active).

In the case of `CCCCSP(=O)(SCCCC)SCCCC`, the AC50 is 4.3 µM (active).

As for `CN(C)C(=O)Nc1cccc(C(F)(F)F)c1`, the AC50 was 3.69 µM (active).

Take `CC(C)N(C(=O)SCC(Cl)=C(Cl)Cl)C(C)C`: the AC50 was 3.91 µM (active).

As to `CC(COc1ccc(Oc2ccccc2)cc1)Oc1ccccn1` (stereo not given), the AC50 is 3.53 µM (active).

As to `COc1cccc(C(=O)NN(C(=O)c2cc(C)cc(C)c2)C(C)(C)C)c1C`, the result was inactive.

For `CN(C)NC(=O)CCC(=O)O`, the result was inactive.

Turning to `Cc1cc(C2CC2)nc(Nc2ccccc2)n1`, the AC50 is 1.09 µM (active).

Consider `COP(=O)(NC(C)=O)SC` (stereo not given), for which the compound was called inactive.

In the case of `CCOP(=S)(Oc1cnc(C(C)(C)C)nc1)OC(C)C` (stereo not given), the AC50 was 0.427 µM (active).

Turning to `CC(C)[C@H](C(=O)O[C@H](C#N)c1cccc(Oc2ccccc2)c1)c1ccc(Cl)cc1`, the AC50 is 8.04 µM (active).

For `Nc1c(Cl)cc([N+](=O)[O-])cc1Cl`, the AC50 was 6.25 µM (active).

In the case of `CCOP(=O)(OCC)Oc1cc(C)nc(C(C)C)n1`, the AC50 is 5.53 µM (active).

Regarding `CCOP(=O)(NC(C)C)Oc1ccc(SC)c(C)c1` (stereo not given), the AC50 was 10.7 µM (active).

As for `C#CCC1=C(C)C(OC(=O)C2C(C=C(C)C)C2(C)C)CC1=O` (stereo not given), the AC50 was 4.91 µM (active).

For the compound `CSc1nnc(C(C)(C)C)c(=O)n1N`, the AC50 is 20 µM (active).

In the case of `CCOP(=O)(SC(C)CC)N1CCSC1=O` (stereo not given), the AC50 is 2.05 µM (active).

Consider `CCc1cccc(C)c1N(C(=O)CCl)C(C)COC` (stereo not given), for which the AC50 is 0.969 µM (active).
